# Compound activity deposited in PubChem by several laboratories.
# CHT PAM: human CHT allosteric activation. B-score at 10 µM. Q9GZV3. 310,000 tested, 0.49% active. CHT-expressing cells, membrane potential dye, choline EC20; hits give high values; LV-AA mutant CHT in HEK293 cells;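 active = initial fluorescence not abnormally high and integrated response B-score, plate-corrected, over 3 SD above library mean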
# TMEM16A inh: mouse TMEM16A channel inhibition, primary screen; 310,000 tested, 1.2% active; Q8BHY3; AID 588511; normalized B-score (activity score, 25-100; higher = stronger inhibition) at 10 µM; HEK293 TMEM16A/YFP iodide influx fluorescence, ionomycin;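 active = ratio plate-corrected score three or more library SD toward inhibition, starting fluorescence score within five deviations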;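 note: score derived from kinetic fluorescence span divided by baseline fluorescence per well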
# Rce1 inhib: blocks yeast Ras-converting enzyme; Q03530; yeast membranes, quenched prenylated peptide cleavage fluorescence; calls only; 290,000 tested, 0.27% active; AID 2563;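 active = fall in fluorescence gain of 50% or more versus controls, with final raw signal at or below 3038400; inconclusive = same 50% fall but final raw signal above 3038400; inactive = fall in fluorescence gain under 50%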;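 note: plate controls were neutral control wells for no effect and wells lacking membranes for full effect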
# Kir21 block: Kir2.1 (mouse) channel inhibition. 310,000 tested, 0.85% active. HEK293-Kir2.1, FluxOR thallium flux fluorescence; hits give low values. B-score at 10 µM. P35561;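 active = fluorescence ratio B-score at or below minus 3 SD of library scores, with starting-brightness B-score within 2 SD, cut at about -4.2 in these data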;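 note: channel flux triggered by added potassium and thallium sulfate stimulus; B-score of peak minus minimum fluorescence over baseline after thallium stimulus; more negative B-score means stronger Kir2.1 block with less thallium influx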
# CHT block: inhibits the human high affinity choline transporter | Q9GZV3 | CHT-expressing cells, membrane potential dye, choline response; hits give low values | B-score at 10 µM | 310,000 tested, 0.86% active | AID 488975;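 active = B-score over 3 SD under the library average, and starting fluorescence ratio not unusually high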;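 note: choline stimulus applied at its EC90 after an EC20 pre-addition; B-score computed on integrated fluorescence ratio after choline addition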
# TMEM16A act: mouse TMEM16A channel activation, primary screen; HEK293 TMEM16A/YFP-H148Q/I152L, iodide quench fluorescence; hits give low values; 340,000 tested, 0.3% active; Q8BHY3; AID 623877; B-score at 10 µM;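 active = fluorescence-ratio B-score plate-corrected deviation score at least 3 library SD below zero, with starting fluorescence score within 5 deviations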;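 note: channel opened by trigger with iodide after compound preincubation; score built on the fluorescence ratio of max minus min over baseline; more negative score means more quench and so TMEM16A activation or potentiation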
# hERG inh: hERG (human) inhibition as Kir2.1 counter-screen. hERG-expressing cells, thallium flux. AID 2236. shares compounds with Kir21 block. inhibition, % at 10 µM. 320 tested, 20% active;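 note: host cells are CHO cells stably expressing hERG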
# KCNK9 inh: selectivity of Kir2.1 inhibitors: effect on human KCNK9; shares compounds with Kir21 block; KCNK9-expressing cells, ion flux inhibition; inhibition, % at 10 µM; 320 tested, 5% active; AID 2329
# Kir21 ephys inh: blocks mouse Kir2.1 current in automated electrophysiology | shares compounds with Kir21 block | Kir2.1 cells, automated patch-clamp current inhibition | inhibition, % at 25 µM | 320 tested, 71% active
# CHT inh conf: confirmation of human choline transporter CHT inhibitors; 2,400 tested, 70% active; CHT activity remaining % of control (hits give low values), % at 10 µM; AID 493221; CHT-expressing cells, choline membrane potential dye; LV-to-AA substituted CHT, HEK293 cells; shares compounds with CHT block;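 active = choline transporter activity left, mean of duplicates at 10 µM, below buffer-only control mean minus 3 SD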;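 note: depolarization triggered by choline at its EC90 following an EC20 pre-addition; 0% = hemicholinium-3 full block and 100% = buffer-only control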
# HEK293 MPD ctr: CHT inhibitor counter-screen hit in parental HEK293 cells; shares compounds with CHT block; membrane potential dye, choline response; active = decrease or increase beyond buffer ±3SD; membrane potential ratio readout (active if shifted either direction beyond buffer ±3SD; no single direction) at 10 µM; 2,400 tested, 4% active;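 note: parental cells lack the transporter so any hit is non-specific; ratio is peak minus trough fluorescence over baseline after EC90 choline challenge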
# CHT act confirm: confirmation of human choline transporter (CHT) activators; CHT-expressing cells, membrane potential dye fluorescence (FDSS); % of choline EC20–EC90 response window; HEK293 expressing CHT LV-AA mutant; choline added at its EC20; activation, % at 10 µM; shares compounds with CHT PAM; 2,500 tested, 91% active;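 active = primary screen active, with duplicate mean activation above negative control mean plus 3 SD, cut at about 11% in these data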
# HEK293 MP dye: CHT activator counter-screen hit in parental HEK293 cells; ratio readout change at 10 µM, hits read low; 2,500 tested, 62% active; membrane potential dye fluorescence (FDSS); measured after EC20 choline addition; shares compounds with CHT PAM;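 active = duplicate-averaged ratio beyond 3 SD from buffer wells, up or down, though filed actives are nearly all decreases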
# * hit, by the source's call; i = inactive; ? = inconclusive; nt = no result shown. A selection: hits, their analogues and other compounds. The true share with any hit is near 3.2%. Unless noted, the rule behind the calls is not given here.
SMILES,CHT PAM,TMEM16A inh,Rce1 inhib,Kir21 block,CHT block,TMEM16A act,hERG inh,KCNK9 inh,Kir21 ephys inh,CHT inh conf,HEK293 MPD ctr,others
CC(=O)Nc1ccc(S(=O)(=O)N(C)c2ccc(OCC(=O)OCC(=O)NCc3ccco3)cc2)cc1,i,i,i,-0.84,i,i,nt,nt,nt,nt,nt,
CCN(CC)CCCN(C(=O)c1ccc(OC)cc1)c1nc(-c2ccc(OC)cc2)cs1,i,i,i,-6.1*,-5.4*,i,i,i,i,44%*,i,
NC1=C(c2ccccc2)C(=O)NC1=O,i,i,i,2.7,i,i,nt,nt,nt,nt,nt,
CN(C)c1ccc(Nc2nc(N)c3ccccc3n2)cc1,7.4*,i,i,-7.5*,i,i,i,i,65%*,nt,nt,CHT act confirm=49*;HEK293 MP dye=-75*
CC(C)(C)OC(=O)NCCc1nnc(SCc2ccc(Cl)cc2)o1,i,i,i,-16*,-6.1*,i,i,i,74%*,65%*,i,
CCOc1ccc(Nc2nc(N)c3ccccc3n2)cc1,i,i,i,-9.9*,-5.8*,i,i,i,70%*,48%*,i,
COc1cc(/C=N/NC(=O)c2ccc(F)cc2)ccc1OC(=O)c1ccco1,i,i,i,-1.2,i,i,nt,nt,nt,nt,nt,
COc1ccc(Nc2ccnc3ccccc23)cc1,6.6*,i,i,-15*,i,i,i,i,82%*,nt,nt,CHT act confirm=28*;HEK293 MP dye=-55*
CCC1(C)Cc2c(sc3nnn(CC(=O)Nc4ccccc4)c(=O)c23)CO1 (stereo not drawn),i,i,i,0.19,i,i,nt,nt,nt,58%*,i,
C=CCn1c(SCC(=O)NC(=O)Cc2ccccc2)nnc1-c1ccccc1F,nt,nt,nt,nt,nt,i,nt,nt,nt,nt,nt,
Cc1cc(C(=O)CSc2n[nH]c(N)n2)c(C)n1-c1ccc(F)cc1,i,i,i,-1.2,-8.2*,i,nt,nt,nt,71%*,i,
CCCCn1c(N)c(N(CCOC)C(=O)COC(=O)CCOc2ccccc2)c(=O)[nH]c1=O,i,i,i,0.06,i,i,i,i,?,nt,nt,
CCCc1cc(=O)oc2c3c(cc(OCC(=O)NCC4CCC(C(=O)O)CC4)c12)OC(C)(C)CC3 (stereo not drawn),i,i,?,1.7,i,i,nt,nt,nt,nt,nt,CHT act confirm=7;HEK293 MP dye=i
O=[N+]([O-])c1cccc(-c2csc(Nc3ccccc3)n2)c1,i,i,i,2.8,i,i,i,i,i,nt,nt,
Fc1ccc(CSc2nnc(-c3cnccn3)n2Cc2ccco2)cc1,i,i,i,-0.54,i,i,nt,nt,nt,nt,nt,
